Structures can show the parent of a compound that is named as a salt. ± gives the standard error. Among all 1,300 compounds or so, about 130 (10%) showed an effect of 50% or more. The full list was thinned out, with strong results kept by preference.
Test system: Trichoderma virens ATCC 9645
Test: growth yield (OD600) with compound + IPBC relative to untreated control; higher = less growth inhibition
Details: compound concentration: 100 uM, IPBC concentration: 200 ng/ml
Summary of the method: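 Growth appears as means of duplicate screens, relative to the control containing neither agent. To obtain it, OD600 was read on a BioTek EL800 at 40 h and 72 h. The cultures were 100 μl aliquots in 96-well plates at 30 °C, holding Trichoderma virens ATCC 9645 spores at 15,000 spores ml^−1 in potato dextrose broth, library compounds at 100 μM final, and, in some wells, a biocide at 200 ng ml^−1.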

Compound	growth yield (40 h) [%]	growth yield (72 h) [%]
CC(NCCC(c1ccccc1)c1ccccc1)c1ccccc1 (configuration not stated) [Fendiline hydrochloride] + CCCCNC(=O)OCC#CI [3-iodo-2-propynyl butylcarbamate (IPBC)]	70.37 ± 0.16	93.7 ± 1.4
CN[C@@H]1[C@@H](O)[C@@H](O[C@@H]2[C@@H](O)[C@H](O[C@H]3O[C@H](CN)CC[C@H]3N)[C@@H](N)C[C@H]2N)OC[C@]1(C)O.CN[C@@H]1[C@@H](O)[C@@H](O[C@@H]2[C@@H](O)[C@H](O[C@H]3O[C@H]([C@@H](C)N)CC[C@H]3N)[C@@H](N)C[C@H]2N)OC[C@]1(C)O.CN[C@@H]1[C@@H](O)[C@@H](O[C@@H]2[C@@H](O)[C@H](O[C@H]3O[C@H]([C@@H](C)NC)CC[C@H]3N)[C@@H](N)C[C@H]2N)OC[C@]1(C)O [Gentamicine sulfate] + CCCCNC(=O)OCC#CI [3-iodo-2-propynyl butylcarbamate (IPBC)]	98.3 ± 7.5	101 ± 4.4
CC(C(=O)O)c1cccc(C(=O)c2ccccc2)c1 (configuration not stated) [Ketoprofen] + CCCCNC(=O)OCC#CI [3-iodo-2-propynyl butylcarbamate (IPBC)]	74 ± 0.95	86.4 ± 1.5
CCN(CC)C(=O)Nc1ccc(OCC(O)CNC(C)(C)C)c(C(C)=O)c1 (configuration not stated) [Celiprolol hydrochloride] + CCCCNC(=O)OCC#CI [3-iodo-2-propynyl butylcarbamate (IPBC)]	87 ± 5.7	92.2 ± 3.9
CC1CCc2cc(F)cc3c(=O)c(C(=O)O)cn1c23 (configuration not stated) [Flumequine] + CCCCNC(=O)OCC#CI [3-iodo-2-propynyl butylcarbamate (IPBC)]	78.63 ± 0.16	97.12 ± 0.84
C[C@@H]1[C@H](O)[C@@H](C)/C=C/C=C/C=C/C=C/C=C/C=C/C=C/[C@H](O[C@@H]2O[C@H](C)[C@@H](O)[C@H](N)[C@@H]2O)C[C@@H]2O[C@](O)(C[C@@H](O)C[C@@H](O)[C@H](O)CC[C@@H](O)C[C@@H](O)CC(=O)O[C@H]1C)C[C@H](O)[C@H]2C(=O)O [Amphotericin B] + CCCCNC(=O)OCC#CI [3-iodo-2-propynyl butylcarbamate (IPBC)]	37.3 ± 4.6	92.61 ± 0.73
CCC(C)(C)c1ccc(CC(C)CN2C[C@@H](C)O[C@@H](C)C2)cc1 (some centres not stated) [Amorolfine hydrochloride] + CCCCNC(=O)OCC#CI [3-iodo-2-propynyl butylcarbamate (IPBC)]	3.97 ± 0.16	2.94 ± 0.21
CCN1CCCC1CNC(=O)c1cc(S(N)(=O)=O)ccc1OC (configuration not stated) [Sulpiride] + CCCCNC(=O)OCC#CI [3-iodo-2-propynyl butylcarbamate (IPBC)]	86.41 ± 0.32	90.3 ± 0.94
NC(CO)C(=O)NNCc1ccc(O)c(O)c1O (configuration not stated) [Benserazide hydrochloride] + CCCCNC(=O)OCC#CI [3-iodo-2-propynyl butylcarbamate (IPBC)]	63.9 ± 0.64	75.2 ± 0.52
COC(=O)[C@H]1[C@H]2C[C@@H]3c4[nH]c5cc(OC)ccc5c4CCN3C[C@H]2C[C@@H](OC(=O)c2cc(OC)c(OC)c(OC)c2)[C@@H]1OC [Reserpine] + CCCCNC(=O)OCC#CI [3-iodo-2-propynyl butylcarbamate (IPBC)]	102 ± 3.2	104 ± 2
Cc1ccnc(NS(=O)(=O)c2ccc(N)cc2)n1 [Sulfamerazine] + CCCCNC(=O)OCC#CI [3-iodo-2-propynyl butylcarbamate (IPBC)]	88.2 ± 6.2	90.9 ± 4.7
C[C@]12COC(=O)C[C@@H]1CC[C@@H]1[C@@H]2CC[C@@]2(C)[C@H]1CC[C@]2(C)O [Oxandrolone] + CCCCNC(=O)OCC#CI [3-iodo-2-propynyl butylcarbamate (IPBC)]	102.8 ± 0.79	101.8 ± 0.94
CC(C)(C)C(=O)OCOC(=O)[C@@H]1N2C(=O)[C@@H](/N=C/N3CCCCCC3)[C@H]2SC1(C)C [Pivmecillinam hydrochloride] + CCCCNC(=O)OCC#CI [3-iodo-2-propynyl butylcarbamate (IPBC)]	57.8 ± 4.5	77.2 ± 3.1
CC1OC(OC2/C=C/C=C/C=C/C=C/CC/C=C/C=C/[C@H](C)[C@@H](O)[C@@H](C)[C@H](C)OC(=O)CC(O)CC(O)CC(O)CCC(O)C(O)C[C@]3(O)CC(O)C(C(=O)O)C(C2)O3)C(O)C(N)C1O (some centres not stated) [Nystatine] + CCCCNC(=O)OCC#CI [3-iodo-2-propynyl butylcarbamate (IPBC)]	50.5 ± 2.5	104 ± 2.3
Cc1oncc1C(=O)Nc1ccc(C(F)(F)F)cc1 [Leflunomide] + CCCCNC(=O)OCC#CI [3-iodo-2-propynyl butylcarbamate (IPBC)]	40.2 ± 3	82 ± 1.5
CC(C(=O)O)c1cccc(Oc2ccccc2)c1 (configuration not stated) [Fenoprofen calcium salt dihydrate] + CCCCNC(=O)OCC#CI [3-iodo-2-propynyl butylcarbamate (IPBC)]	73.9 ± 12	84 ± 9.1
CC(C(=O)O)c1ccc(-c2ccccc2)c(F)c1 (configuration not stated) [Flurbiprofen] + CCCCNC(=O)OCC#CI [3-iodo-2-propynyl butylcarbamate (IPBC)]	43.4 ± 3.3	76.9 ± 2
Clc1cccc(Cl)c1NC1=NCCN1 [Clonidine hydrochloride] + CCCCNC(=O)OCC#CI [3-iodo-2-propynyl butylcarbamate (IPBC)]	92.9 ± 5.6	99.2 ± 4.4
CN[C@@H]1[C@H](O)[C@H](NC)[C@H]2O[C@@]3(O)C(=O)C[C@@H](C)O[C@H]3O[C@@H]2[C@H]1O [Spectinomycin dihydrochloride] + CCCCNC(=O)OCC#CI [3-iodo-2-propynyl butylcarbamate (IPBC)]	104 ± 13	103 ± 8
Clc1ccccc1C(c1ccccc1)(c1ccccc1)n1ccnc1 [Clotrimazole] + CCCCNC(=O)OCC#CI [3-iodo-2-propynyl butylcarbamate (IPBC)]	5.08 ± 0.32	3.46 ± 0.1
CC(=O)NC1CCSC1=O (racemic) [N-Acetyl-DL-homocysteine Thiolactone] + CCCCNC(=O)OCC#CI [3-iodo-2-propynyl butylcarbamate (IPBC)]	95.8 ± 7.8	96.3 ± 7.8

Source: the supplement of paper PMC8007513
